Screens as filed in PubChem.
RPL19A-GFP yeast: yeast TOR pathway RPL19A-GFP modulation; S. cerevisiae RPL19A-GFP strain, flow cytometry, 3 h; active compounds read low; percent response vs DMSO, % at 10 µM; actives 0.3% (n = 330,000); AID 2025;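 active = percent response vs DMSO below 50%; inconclusive = fewer than 70 events counted for the yeast strain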;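 also: median channel GFP fluorescence of the barcoded RPL19A-GFP strain; ratio of sample median GFP to plate DMSO average so 100% = DMSO; lower means less RPL19A-GFP as with rapamycin TOR inhibition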
CIT2-GFP yeast: yeast TOR pathway CIT2-GFP modulation; S. cerevisiae CIT2-GFP strain, flow cytometry, 3 h; 100 means same as DMSO wells; GFP response vs DMSO, % at 10 µM; actives 0.065% (n = 320,000);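 active = GFP response relative to DMSO above a set limit, near the screen mean plus 3 SD, cut at about 150% in these data; inconclusive = Fewer than 70 cells measured for a yeast strain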;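 also: ratio of well median GFP fluorescence to mean of DMSO wells on the plate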
MEP2 TOR yeast: alters MEP2-GFP fluorescence in TOR pathway yeast screen. actives 0.51% (n = 330,000). GFP response vs DMSO, % at 10 µM. S. cerevisiae MEP2-GFP strain, flow cytometry GFP, 3 h; 100% = DMSO control level;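 active = GFP response versus DMSO above a set limit, roughly screen mean plus 3 SD, cut at about 180% in these data; inconclusive = fewer than 70 cells counted for a yeast strain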;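 also: median GFP fluorescence of the barcode-gated MEP2-GFP cells per well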
LAP4 TOR yeast: alters LAP4-GFP fluorescence in TOR pathway yeast screen. GFP response vs DMSO, % at 10 µM. actives 0.34% (n = 320,000). S. cerevisiae LAP4-GFP multiplex, flow cytometry GFP, 3 h; median GFP as percent of DMSO wells;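 active = GFP response vs DMSO above a set limit, about the screen mean plus 3 SD, cut at about 150% in these data; inconclusive = under 70 cell events counted for the yeast strain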
AGP1-GFP MLPCN: yeast TOR pathway AGP1-GFP modulation. S. cerevisiae AGP1-GFP multiplex flow cytometry, 3 h; GFP as percent of DMSO wells. GFP response vs DMSO, % at 10 µM. actives 0.02% (n = 320,000). AID 2066;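 active = GFP response relative to DMSO above a set limit, near screen average plus 3 SD, cut at about 150% in these data; inconclusive = fewer than 70 cells counted for the yeast strain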;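 also: median GFP channel fluorescence of the gated AGP1 strain per well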
The depositor's hits bear a star; ? = inconclusive; · = no result given; + = active, no number; [ ] = dose if it differs, or a comment. Rows were chosen to be rich in hits. Some 0.92% of all compounds tested hit in one or more screens of this group.

SMILES	RPL19A-GFP yeast	CIT2-GFP yeast	MEP2 TOR yeast	LAP4 TOR yeast	AGP1-GFP MLPCN
CNC(=O)N(O)C1N(/N=C/c2ccc(C)cc2)C(=S)SC1(C)C (stereo unspecified)	108	96	108	96	96
Cc1noc(/C=C/c2cccnc2)c1[N+](=O)[O-]	87	90	92	161*	84
COc1ccc(C2CC(=O)C(C(c3ccc(O)cc3)C3C(=O)CC(c4ccc(OC)cc4)CC3=O)C(=O)C2)cc1 (stereo unspecified)	60	89	239*	89	20
COc1ccc(C)cc1NC(=O)COC(=O)c1c(C)nn(-c2ccccc2)c1C	99	92	102	101	95
O=C(NCCc1ccc(F)cc1)C(=O)Nc1cc2c3c(c1)CC(=O)N3CCC2	46*[may fluoresce violet]	?	118	66	?
Cc1ccc(-c2csc3ncnc(SCC(=O)O)c23)cc1	51	?	186*[may fluoresce violet]	60	?
COc1ccc(NC(=O)Nc2ccon2)c(OC)c1	107	143	195*	132	104
Cc1ccc(-n2c(C)cc(C(=O)COC(=O)c3ccc[nH]c3=O)c2C)cc1C	58	81	86	150	85
COc1ccc(NC(=O)CSc2nnc(-c3cccs3)n2N)cc1S(N)(=O)=O	94	91	103	95	99
Nc1c(C(=O)Nc2nc3ccccc3s2)sc2nc(-c3cccs3)ccc12	100	106	102	104	98
CC1CCN(C(=O)c2ccccc2NC(=O)c2cccc(S(=O)(=O)N(C)C)c2)CC1	99	102	96	99	100
CCCCC(CC)CNC(=O)C1CC=CCC1C(=O)O (stereo unspecified)	98	95	102	82	92
COCCNc1nc2c(-c3cccc(C(F)(F)F)c3)nnn2c2ccccc12	95	97	114	106	94
Cc1ccc(Cl)cc1N1CCN(C(=O)CSc2ccsc2[N+](=O)[O-])CC1	98	98	184*	117	97
CCCC[n+]1c2ccccc2cc2ccccc21	61	?	234*[may fluoresce violet]	105	20
Cc1cccn2c(=O)c3cc(C(=O)NCCN4CCOCC4)c(=N)n(CCc4ccccc4)c3nc12	47*[may fluoresce violet]	?	210*[may fluoresce violet]	94	90
Cc1ccccc1C(=O)Nc1cc(C(F)(F)F)ccc1-n1cncn1	100	103	97	102	103
CNC(=O)N(O)C1N(/N=C/c2c(F)cccc2Cl)C(=S)SC1(C)C (stereo unspecified)	56	?	244*[may fluoresce violet]	72	15
Cc1cc(OCc2ccc(C(=O)NN=C3CCCC3)cc2)ccc1Cl	97	95	96	174*	121
O=C(NCCc1ccccc1)C1CCC(Cn2c(=O)c3ccccc3n(Cc3cccc(Cl)c3)c2=O)CC1 (stereo unspecified)	36*[may fluoresce violet]	?	142	105	29
O=C(NCc1ccc(F)cc1)c1cc2c(cc1Cl)N1CCCCCC1=NS2(=O)=O	95	99	95	94	96
Nc1ccc2nc(-c3cccc(-c4nc5ccc(N)cc5[nH]4)n3)[nH]c2c1	86	?	+[may fluoresce violet]	102	35
O=C(C1CC1)N1CCc2cc(Br)cc(S(=O)(=O)NCc3ccccn3)c21	42*[may fluoresce violet]	?	202*[may fluoresce violet]	90	?
N#C/C(=C\c1c(N2CCCCC2)nc2ccccn2c1=O)C(=O)NC1CCS(=O)(=O)C1 (stereo unspecified)	53	?	260*[may fluoresce violet]	85	28
Cc1ccc2c(c1)/C(=N/OS(=O)(=O)c1ccccc1)CCS2	94	99	105	103	102
SMILES	RPL19A-GFP yeast	CIT2-GFP yeast	MEP2 TOR yeast	LAP4 TOR yeast	AGP1-GFP MLPCN
COc1ccc2nc(C)cc(Sc3nc4ccccc4s3)c2c1	43*[may fluoresce violet]	?	675*[may fluoresce violet]	65	?
O=C1C2C3C=CC(C3)C2C(=O)N1CNc1ccc(O)cc1 (stereo unspecified)	70	95	128	139	121
COc1ccc(CNC(=O)CN2CCN(S(=O)(=O)c3ccccc3)CC2)cc1	98	98	101	99	104
CCC[C@@H](CN1CCC[C@H]1CN1C(N)=NC[C@H]1C(C)C)N1C[C@@H](Cc2ccccc2)N(CCCC2CCCC2)C1=N	94	94	90	88	91
CCCCC1OC23CCCCC2C(C#N)(C#N)C1(C#N)C(=N)O3 (stereo unspecified)	111	107	119	112	109
COc1cc(/C=N/NC(=O)C(=O)NCc2ccco2)cc(Cl)c1O	51	?	178*[may fluoresce violet]	68	?
Cc1ccc(S(=O)(=O)N(C)CC(=O)Nc2nnc(CC(C)C)s2)cc1	107	99	102	106	98
CCC1CCCCN1CCN1C(=O)C2C(C(=O)Nc3cccc(OC)c3)C3C=CC2(O3)C1C(=O)NC1CCCCC1 (stereo unspecified)	54	?	560*[may fluoresce violet]	83	19
CCOc1cc(/C=C2\C(=O)ON=C2c2ccccc2)cc(Br)c1O	88	119	88	135	83
O=C(O)/C=C/C(=O)NNc1ncnc2ccccc12	95	98	92	101	105
Cc1noc(C)c1COc1ccc(C(=O)N2CCN(c3ccccc3O)CC2)cc1	108	102	124	120	110
O=C(O)C1CCCCC1C(=O)Nc1cc(C(F)(F)F)ccc1Cl (stereo unspecified)	96	99	102	102	95
CCCS(=O)(=O)N1CCC(C(=O)c2cccc(C(F)(F)F)c2)CC1	103	133	186*	156*	103
CC(=O)N/C(N)=N/c1nc2cc([N+](=O)[O-])ccc2o1	97	105	98	115	104
Cc1ccc(C(=O)N/C(=C\c2cn(C)c3ccccc23)C(=O)NCCN2CCOCC2)cc1	34*[may fluoresce violet]	?	231*[may fluoresce violet]	63	?
CC(=O)C1=C(C)Nc2ncnn2C1c1ccccc1OCc1ccccc1 (stereo unspecified)	46*[may fluoresce violet]	?	304*[may fluoresce violet]	101	·
O=C(NC1CCCCC1)c1ccc(N2CCCC2=O)cc1	30*[may fluoresce violet]	·	322*[may fluoresce violet]	91	?
O=C(NCCCN1CCCC1)Nc1ccc(F)cc1	104	104	102	108	108
O=C(/C=C/c1ccco1)Oc1cc(Br)cc(/C=N/NC(=O)c2ccccc2O)c1	37*[may fluoresce violet]	?	296*[may fluoresce violet]	72	18
CC(C)(O)[C@@H]1CC[C@@](C)(C2CC[C@]3(C)C2[C@H](O)CC2[C@@]4(C)CC[C@H](O)C(C)(C)C4[C@@H](O[C@H]4O[C@@H](CO)[C@H](O)[C@@H](O)[C@@H]4O[C@@H]4O[C@H](CO)[C@@H](O)[C@H](O)[C@H]4O)C[C@]23C)O1 (stereo in doubt)	98	91	102	105	102
COC(=O)c1ccccc1NC(=O)c1cc(-c2ccco2)on1	52	?	214*[may fluoresce violet]	74	?
CCc1nnc(NC(=O)c2ccc(S(=O)(=O)N(CC)Cc3ccccc3)cc2)o1	96	107	104	141	99
CC(=O)N1CCN(c2ccc(Nc3ncnc4c3oc3ccccc34)cc2)CC1	22*[may fluoresce violet]	?	427*[may fluoresce violet]	91	·
N=c1c(C(=O)NCc2ccco2)cc2c(=O)n3ccccc3nc2n1CCc1ccccc1	48*	89	325*	93	74
